According to the supplement of paper PMC3334620:
In all, about 33,000 sequences were measured (“E-score (-0.5 to 0.5)”: median about -0.035, highest 2% from about 0.35 on). The sample holds the highest values, similar sequences and a random draw of the others, so the mix is not that of the screen.

Target: T1, Pdr3 (UniProt P33200)
T1 sequence: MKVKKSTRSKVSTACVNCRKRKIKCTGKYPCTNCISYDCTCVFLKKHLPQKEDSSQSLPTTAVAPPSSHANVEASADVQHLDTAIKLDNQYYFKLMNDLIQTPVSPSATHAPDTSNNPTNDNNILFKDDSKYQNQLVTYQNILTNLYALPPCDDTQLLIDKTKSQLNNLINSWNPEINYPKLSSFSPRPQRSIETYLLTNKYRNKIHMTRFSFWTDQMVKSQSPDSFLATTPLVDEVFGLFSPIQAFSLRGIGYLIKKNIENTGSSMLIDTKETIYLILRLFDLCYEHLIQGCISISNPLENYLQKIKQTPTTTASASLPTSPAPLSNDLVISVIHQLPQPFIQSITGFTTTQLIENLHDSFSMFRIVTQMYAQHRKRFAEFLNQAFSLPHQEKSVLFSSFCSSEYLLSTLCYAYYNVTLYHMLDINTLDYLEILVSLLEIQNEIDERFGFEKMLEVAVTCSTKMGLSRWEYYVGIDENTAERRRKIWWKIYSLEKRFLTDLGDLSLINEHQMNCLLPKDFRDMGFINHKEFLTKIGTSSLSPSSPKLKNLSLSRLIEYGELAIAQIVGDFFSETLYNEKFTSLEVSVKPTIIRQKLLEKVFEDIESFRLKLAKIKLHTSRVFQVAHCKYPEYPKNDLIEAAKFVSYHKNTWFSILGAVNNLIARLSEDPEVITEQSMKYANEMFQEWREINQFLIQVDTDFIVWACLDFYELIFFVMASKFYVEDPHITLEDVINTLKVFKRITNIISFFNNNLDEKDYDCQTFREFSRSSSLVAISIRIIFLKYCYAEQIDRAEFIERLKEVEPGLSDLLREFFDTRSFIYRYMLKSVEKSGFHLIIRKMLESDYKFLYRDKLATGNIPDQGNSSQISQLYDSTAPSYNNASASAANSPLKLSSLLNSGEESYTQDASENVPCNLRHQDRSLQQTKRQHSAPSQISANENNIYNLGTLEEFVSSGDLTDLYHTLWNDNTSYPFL
Test: PBM E-score (8-mer binding enrichment) (E-score (-0.5 to 0.5)); higher = stronger / more preferred TF binding
Settings: protein concentration: 200 nM; construct: GST-full length
Description: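 Universal 'all 10-mer' protein binding microarrays (Agilent AMADID 015681) probed with GST-tagged S. cerevisiae TFs (full-length or DBD) made by in vitro transcription/translation (PURExpress), about 100-200 nM. Bound TF was detected with fluorescent anti-GST. Each ungapped 8-mer (which stands for itself and its reverse complement) is scored by the PBM enrichment score (E-score), a modified Wilcoxon-Mann-Whitney statistic from -0.5 to +0.5, computed with the Universal PBM Analysis Suite. Scale: above 0.35 generally sequence-specific binding.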

Sequence | PBM E-score
GGGAAAAA | 0.176
CACACGGA | 0.304
GGCGCCTA | -0.0415
CCGGACTA | 0.333
ACGGAATG | 0.432
ATAGCTAC | -0.0621
GTCACGGA | 0.415
ATCATTGA | -0.0198
AGCCGGGG | 0.152
ATTTCCCC | 0.0635
ACCCCGTA | 0.006
CGCGGTCA | 0.307
CGCGGATA | 0.412
GCGCCGAA | 0.241
CCGGATCA | 0.389
CTCCGGGC | 0.236
TCGCTAGA | -0.125
CCTAGTGC | -0.0662
CTAGGGAG | -0.205
ACTTGCAG | -0.177
AGGAATAC | -0.2
CTGGAATC | 0.02
GGTTCTGA | -0.109
CCATACCC | 0.0565
CTCGGAGC | 0.276

Sequence | PBM E-score
CTTCACCA | -0.153
AAAATAAG | -0.194
ACAGAGCT | -0.292
CGATTCCC | 0.181
AGTGATCA | -0.0706
GCGGAGTA | 0.245
GAACCGGC | 0.247
CGCGGAGA | 0.415
CGTTCCGC | 0.453
GAGGAAAC | 0.053
GGGAAGTA | 0.097
TCTCGTAA | -0.0824
GCCCCGGC | 0.163
GATGCGCA | 0.0246
CGGATCCA | 0.413
CGCGGGAA | 0.429
AGTCCGGG | 0.301
GTTTTAGA | -0.0726
TAGGGAAA | -0.15
CTTGGAGC | -0.207
CGGCGGCA | 0.226
AAACGCGG | 0.245
CGCCTGCC | -0.0358
CCGGCAGG | 0.231
AGGGGCAC | -0.293

Sequence | PBM E-score
CTCAACTA | -0.0622
AGGTTCCA | -0.018
GGACGGAC | 0.293
CCGTGGAA | 0.437
CGGAAGAG | 0.365
CCCGCGGC | 0.488
CCGTAACA | -0.0633
AGGTTAGA | -0.00179
CGGGCCCA | 0.0442
ATTACGGG | -0.0819
AACCCGGA | 0.384
GTAAGAAC | -0.0573
TTCGGAAA | 0.391
GAGAAAAA | 0.176
CCTGAAGA | -0.0192
AAAACTCT | -0.109
AACGAACT | -0.245
CGTTAAGA | -0.136
CCACCGGC | 0.204
CTCCCGCA | 0.145
ACAACACG | 0.0551
CGCCGGAG | 0.299
GCTCGTAC | -0.126
ACCTTCCT | -0.244
CTGCCGCC | -0.0369

Sequence | PBM E-score
AAACGGAC | 0.189
CGGTCGAG | -0.014
ATAAGAGG | 0.0703
GACATCTA | -0.0109
ACATCCGA | 0.259
CGCATGAG | -0.164
GAACCCCA | 0.211
AACGCGGC | 0.123
CATACGGA | 0.359
ACCGGAGA | 0.353
CGGATAAA | 0.383
CCGGTCCA | 0.0798
CATTCCGG | 0.451
CGCCGACC | 0.135
CCGGTCCC | 0.312
TCCTCGCA | -0.0258
AATGGAGG | 0.0106
CTGCGGAC | 0.1
ATCCGAAT | 0.365
ATCAAAGA | -0.143
ACATGCTG | -0.158
GCCGGGCA | 0.282
TCCGGCGA | 0.356
ACGCGGTA | 0.0327
ATAATACA | 0.212

Sequence | PBM E-score
CGCGGCAC | 0.385
AACTGATA | 0.0335
ACGGAATC | 0.465
ATAAGCAA | -0.128
GCGGATGA | 0.303
AATTTCCT | 0.0149
GCGAGAGA | -0.148
ACCGGAGC | 0.356
CCAGCCTA | -0.182
ATGTCGTA | -0.238
CGCCCGAA | 0.117
CACTCCTA | -0.112
AGATTGTC | 0.0868
CTGGCGGA | 0.131
ATCTTAGC | -0.2
CCTGGAAG | -0.203
ACATCCAC | -0.04
AGCGGACC | 0.175
CCACCCGG | 0.359
ACGATCCG | 0.368
GCACCGGC | 0.146
CGTGCTTA | 0.0586
AGCCGTTG | 0.00388
AAGCCGCC | 0.0806
ACCGGGTA | 0.154

Sequence | PBM E-score
CACCCCGG | 0.236
TTGCGAAA | 0.119
CATCCCAG | -0.106
ATAAATAC | 0.176
AAGGATAC | -0.00551
CACCCGGA | 0.412
ACCTACGC | -0.0495
GACGGATC | 0.313
AGACGGAG | 0.216
AGCCTTAG | -0.37
AGATTACA | -0.107
AAGTGCAC | 0.0238
ACGCCGCC | 0.0831
TGGAAAAA | 0.0433
AAACGGTA | 0.172
ATTTCCGA | 0.338
CCTTGGCG | -0.0565
GGGACGAA | 0.162
CCCGCCCG | 0.372
CGATTCCA | 0.112
GCTCCGCA | 0.178
GATCCGCA | 0.319
CCGGCACC | 0.369
GATTCCCA | 0.0551
GATCTTAC | -0.113

Sequence | PBM E-score
CCCTAAGA | -0.243
AATCCCAT | -0.0271
CGGGACCA | 0.264
ACCGGGAG | 0.144
AAACCGGA | 0.346
CTTCACAC | -0.201
AGGAAACC | 0.00802
GCCGGCTA | 0.248
ACGGATAA | 0.375
CGCGGTAA | 0.36
TCCGGCAA | 0.356
GTCGGCGA | -0.0361
CCTGGTCA | -0.169
CGCCGGGA | 0.382
CGAACGGA | 0.407
CAGCGCAG | -0.00798
AAGTTCCC | 0.14
CTCCGTTC | 0.367
GGGAAAGA | 0.0836
CCCGGACA | 0.362
GACCTACC | 0.0277
CATTCCTC | 0.0812
